biological target: Activated CDC42 kinase 1 (Homo sapiens) (UniProt Q07912); settings: at 0.1 µM
Sequence (Q07912 whole entry, looked up): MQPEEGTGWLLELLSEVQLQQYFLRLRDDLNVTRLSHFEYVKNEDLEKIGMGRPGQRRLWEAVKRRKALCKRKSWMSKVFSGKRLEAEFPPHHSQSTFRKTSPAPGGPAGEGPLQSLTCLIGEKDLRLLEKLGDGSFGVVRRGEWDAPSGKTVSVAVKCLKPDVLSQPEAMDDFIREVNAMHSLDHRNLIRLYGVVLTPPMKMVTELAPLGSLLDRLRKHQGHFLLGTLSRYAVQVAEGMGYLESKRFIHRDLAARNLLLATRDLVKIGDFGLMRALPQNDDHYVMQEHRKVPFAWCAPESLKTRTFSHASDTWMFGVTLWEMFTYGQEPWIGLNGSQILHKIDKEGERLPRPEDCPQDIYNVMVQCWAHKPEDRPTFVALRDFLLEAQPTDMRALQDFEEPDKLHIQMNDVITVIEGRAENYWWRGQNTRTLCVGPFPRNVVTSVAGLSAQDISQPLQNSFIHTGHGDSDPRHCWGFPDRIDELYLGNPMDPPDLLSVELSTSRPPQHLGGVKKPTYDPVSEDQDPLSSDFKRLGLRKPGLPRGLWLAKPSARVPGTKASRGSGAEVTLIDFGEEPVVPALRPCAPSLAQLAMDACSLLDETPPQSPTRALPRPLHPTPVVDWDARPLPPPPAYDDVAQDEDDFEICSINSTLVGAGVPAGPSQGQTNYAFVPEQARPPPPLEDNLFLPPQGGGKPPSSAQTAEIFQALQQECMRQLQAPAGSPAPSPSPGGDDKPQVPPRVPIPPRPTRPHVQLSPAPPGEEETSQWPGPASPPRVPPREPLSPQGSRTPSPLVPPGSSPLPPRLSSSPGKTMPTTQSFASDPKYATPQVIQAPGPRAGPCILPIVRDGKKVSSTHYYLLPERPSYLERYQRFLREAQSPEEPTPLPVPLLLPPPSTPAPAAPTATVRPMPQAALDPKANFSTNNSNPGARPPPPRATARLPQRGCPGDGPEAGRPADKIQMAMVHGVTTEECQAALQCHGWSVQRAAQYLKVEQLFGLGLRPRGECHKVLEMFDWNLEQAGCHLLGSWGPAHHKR

Question: With `CCc1cccc(NC(=O)Nc2ccc(Oc3ccc4nc(NC(=O)OC)[nH]c4c3)cc2)c1` as the compound, how does the inhibition read?
Answer: -0.42%

Question: How did the inhibition turn out when `Nc1ncnc2occ(-c3ccc(NC(=O)Nc4cccc(C(F)(F)F)c4)cc3)c12` was run?
Answer: 0.8%

Question: With `CCn1c(-c2nonc2N)nc2c(C#CC(C)(C)O)nc(OC[C@@H](N)c3ccccc3)cc21` as the compound, how does the inhibition read?
Answer: 0.28%

Question: How did the inhibition turn out when `Cc1ccc(NC(=O)c2ccnc(N3CCCC3)c2)cc1-c1ccc(C(=O)NCC2CC2)cc1` was run?
Answer: 1.07%

Question: `CCn1c(-c2nonc2N)nc2cncc(C(=O)N3CC[C@H](N)C3)c21` was tested. Which inhibition did it give?
Answer: 1.08%

Question: With `Cn1cc(C=C2C(=O)Nc3cccnc32)c2ccccc21` as the compound, how does the inhibition read?
Answer: 0.71%

Question: Which inhibition does the source give for `CN(C)c1cc2c(Nc3ccc4nc(Cc5ccccc5)[nH]c4c3)ncnc2cn1` here?
Answer: 1.01%

Question: With `O=C1NC(=O)C(c2ccccc2Cl)=C1Nc1cccc(O)c1` as the compound, how does the inhibition read?
Answer: 1.29%

Question: Which inhibition does the source give for `CC(=O)Nc1cccc(C#Cc2cncnc2Nc2ccc(OCc3cccc(F)c3)c(Cl)c2)n1` here?
Answer: -0.48%

Question: How did the inhibition turn out when `COc1ccccc1Nc1ncc(-c2ccccc2)o1` was run?
Answer: 0.63%

Question: With `CCn1c(-c2nonc2N)nc2c(N3CCCC3)nccc21` as the compound, how does the inhibition read?
Answer: -0.78%

Question: `COc1ccc(-c2coc3ncnc(N)c23)cc1` was tested. Which inhibition did it give?
Answer: 0.34%

Question: How did the inhibition turn out when `O=C1NC(=O)C(c2cccc(Cl)c2)=C1Nc1ccc(O)c(Cl)c1` was run?
Answer: -0.75%

Question: `CS(=O)(=O)CCNCc1nc(-c2ccc3ncnc(Nc4ccc(F)c(Cl)c4)c3c2)cs1` was tested. Which inhibition did it give?
Answer: 0.19%

Question: Which inhibition does the source give for `COc1cc2c(cc1Nc1nc(N3CCc4ccccc43)c3cc[nH]c3n1)N(C(=O)CN(C)C)CC2` here?
Answer: 0.63%

Question: With `O=C1Nc2ccc(C(=O)c3ccco3)cc2C1=Cc1cc(Cl)c(O)c(Cl)c1` as the compound, how does the inhibition read?
Answer: 1.92%

Question: `CCCN1CCC=C(c2ccc(Nc3nc(Nc4ccccc4C(N)=O)c4cc[nH]c4n3)c(C)c2)C1` was tested. Which inhibition did it give?
Answer: 1%

Question: `COc1cccc(-n2ncc3c(N/N=C/c4cccc(F)c4)ncnc32)c1` was tested. Which inhibition did it give?
Answer: 0.24%

biological target: Activated CDC42 kinase 1 (Homo sapiens) (UniProt Q07912); settings: at 1 µM

Question: How did the inhibition turn out when `CC(C)=Cc1cccc2c1/C(=N/Nc1ccc(S(N)(=O)=O)cc1)C(=O)N2` was run?
Answer: 2.76%

Question: Which inhibition does the source give for `COC(=O)Nc1nc2cc(Oc3cccc(NC(=O)Nc4cc(C(F)(F)F)ccc4F)c3)ccc2[nH]1` here?
Answer: -1.08%

Question: With `Nc1ncnc2occ(-c3ccc(NC(=O)Nc4cc(C(F)(F)F)cc(C(F)(F)F)c4)cc3)c12` as the compound, how does the inhibition read?
Answer: 1.13%

Question: `CCn1c(-c2nonc2N)nc2cncc(C(=O)N3CCNCC3)c21` was tested. Which inhibition did it give?
Answer: 1.52%

Question: Which inhibition does the source give for `NC(=O)c1ccc(-c2nc(-c3ccccn3)c(-c3ccc4c(c3)OCO4)[nH]2)cc1` here?
Answer: 1.03%

Question: For `CCn1c(-c2nonc2N)nc2c(C#CC(C)(C)O)nc(CN3CCCC3)cc21`, which inhibition is on record?
Answer: -1.32%

Question: Which inhibition does the source give for `NCc1ccc(-c2nc(-c3ccc(Cl)c(O)c3)c(-c3ccncc3)[nH]2)cc1` here?
Answer: -0.9%

Question: `N#Cc1c(NC(=O)c2cccc3ccccc23)sc2c1CCCC2` was tested. Which inhibition did it give?
Answer: 0.56%

Question: How did the inhibition turn out when `Cc1cc(O)cc(C)c1/C=C/c1cncc(-c2nn[nH]n2)c1` was run?
Answer: 22%

Question: For `Cc1cccc(-c2n[nH]cc2-c2ccc3ncccc3n2)n1`, which inhibition is on record?
Answer: 0.91%

Question: How did the inhibition turn out when `O=C1NC(=O)C(N2CCc3ccccc32)=C1c1ccc(Cl)cc1` was run?
Answer: 1.5%

Question: For `CCn1c(-c2nonc2N)nc2ccncc21`, which inhibition is on record?
Answer: -2.72%

Question: Which inhibition does the source give for `Cc1nnc(-c2ccc(C)c(-c3ccc(C(=O)Nc4cccc(C#N)c4)cc3)c2)o1` here?
Answer: 2%

Question: How did the inhibition turn out when `COc1ccc(-c2nn3ncccc3c2-c2ccnc(Nc3ccc(Cl)c(C(F)(F)F)c3)n2)cc1` was run?
Answer: 1.6%

Question: With `CS(=O)(=O)CCNCc1ccc(-c2ccc3ncnc(Nc4ccc(OCc5ccccc5)c(Cl)c4)c3c2)o1` as the compound, how does the inhibition read?
Answer: 0.61%

Question: With `O=C1NC(=O)C(c2ccc(Cl)cc2)=C1Nc1ccc(Cl)c(C(=O)O)c1` as the compound, how does the inhibition read?
Answer: -0.48%

Question: With `CCc1cccc(NC(=O)Nc2ccc(Oc3ccc4nc(NC(=O)OC)[nH]c4c3)cc2)c1` as the compound, how does the inhibition read?
Answer: 1.35%

Question: For `Nc1ncnc2occ(-c3ccc(NC(=O)Nc4cccc(C(F)(F)F)c4)cc3)c12`, which inhibition is on record?
Answer: 1.54%

Question: How did the inhibition turn out when `CCn1c(-c2nonc2N)nc2c(C#CC(C)(C)O)nc(OC[C@@H](N)c3ccccc3)cc21` was run?
Answer: 5.21%

Question: For `Cc1ccc(NC(=O)c2ccnc(N3CCCC3)c2)cc1-c1ccc(C(=O)NCC2CC2)cc1`, which inhibition is on record?
Answer: 1.27%

Question: For `CCn1c(-c2nonc2N)nc2cncc(C(=O)N3CC[C@H](N)C3)c21`, which inhibition is on record?
Answer: 1.01%

Question: With `Cn1cc(C=C2C(=O)Nc3cccnc32)c2ccccc21` as the compound, how does the inhibition read?
Answer: 1.72%

Question: `CN(C)c1cc2c(Nc3ccc4nc(Cc5ccccc5)[nH]c4c3)ncnc2cn1` was tested. Which inhibition did it give?
Answer: 4.65%

Question: `O=C1NC(=O)C(c2ccccc2Cl)=C1Nc1cccc(O)c1` was tested. Which inhibition did it give?
Answer: 3.26%

Question: Which inhibition does the source give for `CC(=O)Nc1cccc(C#Cc2cncnc2Nc2ccc(OCc3cccc(F)c3)c(Cl)c2)n1` here?
Answer: 2.35%

Question: How did the inhibition turn out when `COc1ccccc1Nc1ncc(-c2ccccc2)o1` was run?
Answer: 3.33%

Question: `CCn1c(-c2nonc2N)nc2c(N3CCCC3)nccc21` was tested. Which inhibition did it give?
Answer: -0.6%

From ChEMBL document CHEMBL1961873, “Compounds: GSK PKIS; Assays: Nanosyn kinase panel” (2012)
